The source of these data is PubChem BioAssay (EPA / NIEHS).

Active and inactive are the calls of the source. How the source made its calls: active means hit-call score of the fitted dose curve at least 0.9, where 1 is the maximum; inactive means score below 0.9.

Assay [1] concerns the target Bile acid receptor (Homo sapiens) (UniProt Q96RI1). Put plainly: ATG_IR1_CIS: Attagene CIS-FACTORIAL HepG2 Assay for human Nuclear Receptor Subfamily 1 Group H Member 4 (NR1H4), IR1 submotif (AID 2282946). The settings on record: IR1 reporter transcription, actives raise or lower the signal. The essentials: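 Cells (human HepG2) carry transiently transfected cis-promoter reporter transcription units. Compounds are incubated 24 h, total RNA is reverse-transcribed and amplified, and labelled fragments are resolved by capillary electrophoresis. Curves use DMSO as baseline.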

Assay [2] can be described thus: ATG_ISRE_CIS: Attagene CIS-FACTORIAL HepG2 Assay for human Interferon Regulatory Factor 1 (IRF1) binding to an Interferon-Stimulated Response Element (ISRE) (AID 2282948). The settings on record: HepG2 ISRE cis-reporter (Attagene), mRNA transcription readout; actives raise or lower the signal. The essentials: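 Quantitation relies on labelled RT-PCR fragments separated by capillary electrophoresis. Human HepG2 cells bearing cis-promoter reporter constructs were treated 24 h; DMSO served as baseline for bidirectional fitting.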

Assay [3] is described as follows: ATG_M_32_CIS: Attagene CIS-FACTORIAL HepG2 Assay for M32 Transcription Factor (Internal Marker) (AID 2282949).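 Further: background control marker of the multiplexed CIS panel rather than a real target.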 The settings on record: HepG2 Attagene cis-factorial M32 reporter, mRNA; actives raise or lower the signal. The essentials:
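Internal background marker read-out: RT-PCR/capillary electrophoresis fluorescence of reporter transcripts from transiently transfected HepG2 cells after 24 h chemical exposure. Activity fitted bidirectionally relative to DMSO negative control.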

A short description of assay [4]: ATG_M_06_CIS: Attagene CIS-FACTORIAL HepG2 Assay for M06 Transcription Factor (Internal Marker) (AID 2282950). The conditions noted are these: HepG2 Attagene CIS-FACTORIAL M06 internal marker reporter; actives raise or lower the signal. The essentials:
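Cells (HepG2, transiently carrying cis-driven reporter units) receive chemical for 24 h before RNA isolation. Reporter cDNA is PCR-amplified, FAM-labelled by primer extension, HpaI-digested and sized on a capillary analyser.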

Assay [5] addresses Hypoxia-inducible factor 1-alpha (Homo sapiens) (UniProt Q16665). The assay is described as follows: ATG_HIF1a_CIS: Attagene CIS-FACTORIAL HepG2 Assay for human Hypoxia Inducible Factor 1 (HIF1A) (AID 2282951). The settings on record: HepG2 Attagene cis-factorial HIF1a reporter transcription; actives raise or lower the signal. The essentials:
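Measures endogenous transcription-factor activity through cis-regulated reporter mRNA in HepG2. Cells dosed 24 h; transcripts quantified by RT-PCR with 6-FAM-labelled products separated by capillary electrophoresis; DMSO serves as negative control.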

The target in assay [6] is Hepatocyte nuclear factor 6 (Homo sapiens) (UniProt Q9UBC0). The assay is described as follows: ATG_HNF6_CIS: Attagene CIS-FACTORIAL HepG2 Assay for human Hepatocyte Nuclear Factor 6 (HNF6) (AID 2282952). The conditions noted are these: HepG2 Attagene cis-factorial HNF6 reporter transcription; actives raise or lower the signal. The essentials:
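Transiently transfected HepG2 cells expressing cis-regulated reporter transcription units were exposed to chemical for 24 h in a 24-well format. Reporter transcript abundance was determined by fluorescence capillary electrophoresis.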

For assay [7], the target named is Heat shock factor protein 1 (Homo sapiens) (UniProt Q00613). Put plainly: ATG_HSE_CIS: Attagene CIS-FACTORIAL HepG2 Assay for human Heat Shock Transcription Factor 1 (HSE) (AID 2282953). The conditions noted are these: HepG2 HSE cis-reporter, Attagene RNA transcription; actives raise or lower the signal. A digest of the protocol: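 Liver-derived HepG2 cells carry transiently introduced multiple reporter units governed by cis promoters. Reporter RNA measured 24 h post-dose through reverse transcription, PCR amplification, fluorescent labelling and capillary electrophoresis, normalised to DMSO.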

Assay [8] is described as follows: ATG_MRE_CIS: Attagene CIS-FACTORIAL HepG2 Assay for human Metal Responsive Element (MRE) (AID 2282954). The settings on record: HepG2 MRE cis-reporter transcription, Attagene multiplex; actives raise or lower the signal. The essentials:
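After a 24 h chemical exposure, transiently transfected HepG2 cells yield RNA whose reporter sequences are amplified, FAM-labelled and sized by capillary electrophoresis. Curves are fitted bidirectionally relative to DMSO.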

Assay [9] in a line: ATG_PBREM_CIS: Attagene CIS-FACTORIAL HepG2 Assay for human Phenobarbital-responsive Enhancer Module (PBREM) (AID 2282955). The settings on record: HepG2 PBREM cis-reporter, Attagene multiplexed transcription; actives raise or lower the signal. A digest of the protocol: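 Fluorescence of labelled reporter cDNA fragments, resolved by capillary electrophoresis, gives mRNA induction in transfected HepG2 cells treated for 24 h; DMSO serves as negative control and baseline.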

A short description of assay [10]: ATG_PXRE_CIS: Attagene CIS-FACTORIAL HepG2 Assay for human Pregnane X Receptor Element (PXRE) (AID 2282957). The conditions noted are these: HepG2 Attagene CIS-FACTORIAL PXRE reporter, mRNA; actives raise or lower the signal. The essentials:
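Cis-element reporter mRNA in human hepatoma HepG2 cells is measured 24 h post-dosing by RT-PCR, primer-extension labeling and capillary electrophoresis; gain or loss of signal is fitted relative to DMSO.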

The nature of assay [11]: ATG_RORE_CIS: Attagene CIS-FACTORIAL HepG2 Assay for human RAR-related Orphan Receptor Element (RORE) (AID 2282959). The conditions noted are these: HepG2 Attagene cis-factorial RORE reporter, mRNA; actives raise or lower the signal. A digest of the protocol:
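Cells were HepG2 carrying transfected cis-regulated reporter constructs, dosed for 24 hours. Total RNA was reverse-transcribed and reporter cDNA amplified, fluorescently labeled and sized by capillary electrophoresis. Activity was fitted bidirectionally relative to DMSO.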

Assay [12] can be described thus: ATG_Sox_CIS: Attagene CIS-FACTORIAL HepG2 Assay for human SRY-box transcription factor (SOX) (AID 2282960). The conditions noted are these: HepG2 Attagene cis-factorial SOX reporter, mRNA; actives raise or lower the signal. The essentials: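 Transient MRTU transfection of HepG2; 24 h compound incubation; TriZol RNA, oligo(dT) RT, PCR, 6-FAM primer extension, HpaI cut, CE. Bidirectional fit, DMSO = baseline.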

Assay [13] in a line: ATG_SREBP_CIS: Attagene CIS-FACTORIAL HepG2 Assay for human Sterol Regulatory Element Binding (SREBP) (AID 2282962). The settings on record: HepG2 Attagene cis-factorial SREBP reporter, mRNA; actives raise or lower the signal. The essentials:
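Twenty-four hours after chemical dosing of transfected HepG2 cultures, reporter RNA was converted to cDNA, amplified, end-labelled with 6-FAM and resolved by capillary electrophoresis. Responses were fitted relative to DMSO.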

Assay [14] addresses Signal transducer and activator of transcription 3 (Homo sapiens) (UniProt P40763). Put plainly: ATG_STAT3_CIS: Attagene CIS-FACTORIAL HepG2 Assay for human Signal Transducer and Activator of Transcription 3 (STAT3) (AID 2282963). The conditions noted are these: HepG2, Attagene cis-factorial STAT3 reporter transcription; actives raise or lower the signal. A digest of the protocol:
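After a 24 h compound incubation, total RNA from MRTU-transfected HepG2 cells was converted to cDNA and reporter sequences PCR-amplified, labelled and profiled by capillary electrophoresis. Gain and loss of signal were referenced to DMSO.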

Assay [15] can be described thus: ATG_TCF_b_cat_CIS: Attagene CIS-FACTORIAL HepG2 Assay for human T-Cell-Factor with beta-catenin (TCF/b-cat) (AID 2282965). The settings on record: HepG2 TCF/beta-catenin cis-reporter transcription, actives raise or lower the signal. The essentials:
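Endogenous transcription factor activity is captured through cis-promoter reporter constructs transiently introduced into human HepG2 liver cells. Induced reporter mRNA is measured after 24 h and fitted bidirectionally relative to DMSO.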

For assay [16], the target named is Paired box protein Pax-6 (Homo sapiens) (UniProt P26367). The assay is described as follows: ATG_Pax6_CIS: Attagene CIS-FACTORIAL HepG2 Assay for human Paired Box 6 (PAX6) (AID 2282956). The conditions noted are these: HepG2 CIS-FACTORIAL PAX6 reporter transcription, RNA readout; actives raise or lower the signal. A digest of the protocol: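 After twenty-four hours of chemical exposure, transfected HepG2 cells are harvested for RNA. Cis-promoter reporter transcripts are amplified, fluorescently labelled and sized by capillary electrophoresis, with gain and loss of signal scored against DMSO.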

Assay [17] can be described thus: ATG_PPRE_CIS: Attagene CIS-FACTORIAL HepG2 Assay for human Peroxisome Proliferator-activated Response Element (PPRE) (AID 2282958). The settings on record: HepG2 PPRE cis-element reporter, Attagene transcription factor profiling; actives raise or lower the signal. The essentials: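 Cells are first transfected transiently with the multiplexed reporter library, then dosed for 24 h. Total RNA is reverse-transcribed, amplified, fluorescently end-labeled and HpaI-cut before capillary electrophoresis; activity is fitted bidirectionally against DMSO controls.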

Assay [18] addresses Transcription factor Sp1 (Homo sapiens) (UniProt P08047). Put plainly: ATG_Sp1_CIS: Attagene CIS-FACTORIAL HepG2 Assay for human Specificity Protein 1 (Sp1) (AID 2282961). The conditions noted are these: HepG2 Sp1 cis-reporter transcription, actives raise or lower the signal. The essentials: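 Endogenous Sp1 activity was gauged in human liver HepG2 cells bearing transfected reporter units under a cis-regulating promoter. After 24 h dosing, reporter mRNA was quantified by RT-PCR with capillary electrophoresis, and activity fitted bidirectionally versus DMSO.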

Assay [19] can be described thus: ATG_TA_CIS: Attagene CIS-FACTORIAL HepG2 Assay for human TA Basal Promoter (AID 2282964). The conditions noted are these: HepG2 Attagene CIS-factorial TA basal promoter reporter; actives raise or lower the signal. A digest of the protocol: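 Background internal-marker endpoint from a 52-component HepG2 cis-reporter panel. Cells treated 24 h; reporter transcripts quantified via RT-PCR and CE fluorescence against DMSO baseline.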

Sequence of Bile acid receptor (Homo sapiens) (Q96RI1 whole entry, looked up, the tested form may be a part): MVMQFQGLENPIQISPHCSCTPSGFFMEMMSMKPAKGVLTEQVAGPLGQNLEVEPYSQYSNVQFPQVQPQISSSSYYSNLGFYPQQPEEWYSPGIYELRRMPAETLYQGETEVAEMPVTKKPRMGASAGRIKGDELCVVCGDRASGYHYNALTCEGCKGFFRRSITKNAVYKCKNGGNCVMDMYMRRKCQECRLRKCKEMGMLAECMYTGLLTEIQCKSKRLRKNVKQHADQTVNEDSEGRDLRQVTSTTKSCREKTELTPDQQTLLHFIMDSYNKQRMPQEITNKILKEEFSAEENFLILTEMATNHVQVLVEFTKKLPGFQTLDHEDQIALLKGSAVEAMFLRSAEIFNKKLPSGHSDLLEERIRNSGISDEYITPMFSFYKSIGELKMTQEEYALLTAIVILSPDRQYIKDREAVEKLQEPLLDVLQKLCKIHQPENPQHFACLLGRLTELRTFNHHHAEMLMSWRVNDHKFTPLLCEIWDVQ
Sequence of Paired box protein Pax-6 (Homo sapiens) (P26367 whole entry, looked up): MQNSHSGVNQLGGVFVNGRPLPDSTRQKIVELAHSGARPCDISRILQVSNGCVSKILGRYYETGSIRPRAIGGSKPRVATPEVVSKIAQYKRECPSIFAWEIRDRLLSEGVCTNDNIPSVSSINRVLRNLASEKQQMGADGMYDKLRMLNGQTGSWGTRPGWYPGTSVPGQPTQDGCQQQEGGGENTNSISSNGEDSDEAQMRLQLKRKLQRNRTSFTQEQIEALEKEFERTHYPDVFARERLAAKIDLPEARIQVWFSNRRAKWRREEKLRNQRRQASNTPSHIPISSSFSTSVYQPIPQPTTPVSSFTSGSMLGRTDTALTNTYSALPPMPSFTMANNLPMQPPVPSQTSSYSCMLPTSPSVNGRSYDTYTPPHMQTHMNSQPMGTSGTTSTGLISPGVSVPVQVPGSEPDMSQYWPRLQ
Sequence of Heat shock factor protein 1 (Homo sapiens) (Q00613 whole entry, looked up): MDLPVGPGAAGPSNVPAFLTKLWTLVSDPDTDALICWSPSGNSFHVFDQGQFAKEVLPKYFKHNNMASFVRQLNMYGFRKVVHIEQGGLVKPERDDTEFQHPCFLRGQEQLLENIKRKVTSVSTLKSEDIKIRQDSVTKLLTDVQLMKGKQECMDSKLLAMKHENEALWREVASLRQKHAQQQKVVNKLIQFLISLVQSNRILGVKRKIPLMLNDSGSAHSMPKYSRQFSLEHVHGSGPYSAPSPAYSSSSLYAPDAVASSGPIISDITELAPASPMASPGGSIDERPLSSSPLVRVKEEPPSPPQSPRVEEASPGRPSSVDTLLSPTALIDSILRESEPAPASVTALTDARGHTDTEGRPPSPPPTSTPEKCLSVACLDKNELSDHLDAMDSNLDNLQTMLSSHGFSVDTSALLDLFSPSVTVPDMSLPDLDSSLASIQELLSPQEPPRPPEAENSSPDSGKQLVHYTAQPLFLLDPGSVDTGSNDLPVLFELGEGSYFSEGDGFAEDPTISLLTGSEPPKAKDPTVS
Sequence of Hypoxia-inducible factor 1-alpha (Homo sapiens) (Q16665 whole entry, looked up): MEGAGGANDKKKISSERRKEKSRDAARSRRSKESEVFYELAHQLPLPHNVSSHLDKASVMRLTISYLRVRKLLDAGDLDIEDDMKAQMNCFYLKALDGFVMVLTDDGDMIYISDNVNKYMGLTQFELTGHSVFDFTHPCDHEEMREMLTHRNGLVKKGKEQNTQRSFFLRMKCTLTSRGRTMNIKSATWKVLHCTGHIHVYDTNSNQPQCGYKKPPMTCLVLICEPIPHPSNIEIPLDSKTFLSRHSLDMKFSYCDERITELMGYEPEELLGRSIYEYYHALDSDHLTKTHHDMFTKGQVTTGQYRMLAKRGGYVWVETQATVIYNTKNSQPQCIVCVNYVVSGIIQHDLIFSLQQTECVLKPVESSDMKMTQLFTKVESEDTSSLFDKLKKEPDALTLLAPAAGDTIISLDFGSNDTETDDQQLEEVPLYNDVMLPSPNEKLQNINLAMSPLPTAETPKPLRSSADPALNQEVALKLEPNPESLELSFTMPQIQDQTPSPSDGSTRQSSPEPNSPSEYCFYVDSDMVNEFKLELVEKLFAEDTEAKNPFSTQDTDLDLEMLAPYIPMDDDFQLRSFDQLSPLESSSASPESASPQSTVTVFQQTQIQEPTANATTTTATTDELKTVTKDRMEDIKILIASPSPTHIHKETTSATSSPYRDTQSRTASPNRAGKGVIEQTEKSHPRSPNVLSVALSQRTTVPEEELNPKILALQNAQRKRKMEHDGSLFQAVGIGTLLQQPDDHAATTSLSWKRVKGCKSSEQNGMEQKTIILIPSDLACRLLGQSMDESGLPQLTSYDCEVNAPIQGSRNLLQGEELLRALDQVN
Sequence of Transcription factor Sp1 (Homo sapiens) (P08047 whole entry, looked up): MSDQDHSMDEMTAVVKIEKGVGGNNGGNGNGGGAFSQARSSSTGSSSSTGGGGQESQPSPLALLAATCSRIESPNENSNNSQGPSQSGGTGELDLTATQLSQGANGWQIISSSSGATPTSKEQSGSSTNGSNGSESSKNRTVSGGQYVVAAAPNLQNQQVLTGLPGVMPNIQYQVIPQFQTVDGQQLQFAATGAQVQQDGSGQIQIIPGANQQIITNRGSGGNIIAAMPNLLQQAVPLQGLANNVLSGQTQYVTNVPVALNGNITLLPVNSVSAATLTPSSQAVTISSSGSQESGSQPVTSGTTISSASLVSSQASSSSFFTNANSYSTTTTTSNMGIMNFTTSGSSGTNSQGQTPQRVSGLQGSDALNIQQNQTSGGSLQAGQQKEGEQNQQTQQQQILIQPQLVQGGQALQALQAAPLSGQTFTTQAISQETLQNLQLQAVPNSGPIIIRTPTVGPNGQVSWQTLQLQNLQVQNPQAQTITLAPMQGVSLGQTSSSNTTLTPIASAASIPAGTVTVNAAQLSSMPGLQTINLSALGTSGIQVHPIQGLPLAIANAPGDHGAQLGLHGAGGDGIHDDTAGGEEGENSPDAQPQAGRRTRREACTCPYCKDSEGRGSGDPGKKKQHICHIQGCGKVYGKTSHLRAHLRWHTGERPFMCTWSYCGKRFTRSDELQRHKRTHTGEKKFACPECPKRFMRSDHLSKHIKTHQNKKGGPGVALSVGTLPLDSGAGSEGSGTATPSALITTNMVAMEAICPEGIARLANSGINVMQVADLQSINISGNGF
Sequence of Signal transducer and activator of transcription 3 (Homo sapiens) (P40763 whole entry, looked up): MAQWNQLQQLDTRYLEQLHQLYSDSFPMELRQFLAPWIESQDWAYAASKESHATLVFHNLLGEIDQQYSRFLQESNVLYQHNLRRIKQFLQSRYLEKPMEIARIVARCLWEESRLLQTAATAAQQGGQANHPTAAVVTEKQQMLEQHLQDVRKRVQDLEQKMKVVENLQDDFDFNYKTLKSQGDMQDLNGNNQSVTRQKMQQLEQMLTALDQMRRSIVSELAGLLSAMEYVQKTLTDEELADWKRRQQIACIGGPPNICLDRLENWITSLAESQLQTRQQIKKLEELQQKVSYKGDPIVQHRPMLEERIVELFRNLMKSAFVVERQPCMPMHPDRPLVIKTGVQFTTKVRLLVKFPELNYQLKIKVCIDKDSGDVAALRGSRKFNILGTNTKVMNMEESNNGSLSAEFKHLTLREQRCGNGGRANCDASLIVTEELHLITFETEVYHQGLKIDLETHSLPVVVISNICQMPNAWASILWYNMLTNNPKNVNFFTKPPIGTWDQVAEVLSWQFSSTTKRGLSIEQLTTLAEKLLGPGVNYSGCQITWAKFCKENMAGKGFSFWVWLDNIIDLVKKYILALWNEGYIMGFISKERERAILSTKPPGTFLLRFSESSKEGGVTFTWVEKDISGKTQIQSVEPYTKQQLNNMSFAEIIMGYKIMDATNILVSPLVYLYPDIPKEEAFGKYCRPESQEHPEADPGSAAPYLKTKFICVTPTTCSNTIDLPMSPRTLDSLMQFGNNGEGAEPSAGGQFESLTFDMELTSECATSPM
Sequence of Hepatocyte nuclear factor 6 (Homo sapiens) (Q9UBC0 whole entry, looked up): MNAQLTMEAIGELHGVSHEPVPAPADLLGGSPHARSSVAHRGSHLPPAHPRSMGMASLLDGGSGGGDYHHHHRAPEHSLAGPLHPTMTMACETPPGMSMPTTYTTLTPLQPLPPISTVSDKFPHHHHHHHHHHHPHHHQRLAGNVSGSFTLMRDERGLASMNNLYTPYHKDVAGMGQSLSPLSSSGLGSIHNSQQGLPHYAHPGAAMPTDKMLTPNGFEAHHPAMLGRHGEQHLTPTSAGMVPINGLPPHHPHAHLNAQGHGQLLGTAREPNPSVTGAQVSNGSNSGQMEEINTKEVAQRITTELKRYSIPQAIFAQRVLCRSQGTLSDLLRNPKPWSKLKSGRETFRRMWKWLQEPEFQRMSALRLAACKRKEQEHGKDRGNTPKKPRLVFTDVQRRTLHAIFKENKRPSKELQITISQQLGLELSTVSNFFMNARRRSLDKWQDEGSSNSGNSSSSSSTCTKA

For the molecule `O=C1NC(=O)c2ccccc21`, the outcome in assay [1], in [2], in assay [3], in [4], in assay [5] and in assay [6] was inactive. The molecule was called inactive in assay [7], in assay [8], in assay [9], in assay [11], in assay [12] and in assay [13]. Further, the molecule was called inactive in assay [14] and in assay [15]. Moreover, the AC50 (as a rule, the concentration at which the activity in the assay is half-maximal) in assay [10] was 38.5 µM (active).

Turning to `c1ccc2sc(SN(C3CCCCC3)C3CCCCC3)nc2c1`, the call in assay [1], in assay [2], in assay [3], in assay [4], in assay [5] and in assay [6] was inactive. The molecule was classed as inactive in assay [7], in [9], in assay [16], in assay [17], in assay [11] and in [12]. Besides, the molecule was classed as inactive in assay [18], in assay [13], in assay [14], in assay [19] and in assay [15]. The AC50 in [10] is 0.698 µM (active).

Take `Clc1nc(C(Cl)(Cl)Cl)c(Cl)c(Cl)c1Cl`: the AC50 in assay [1] was 22.6 µM (active); in assay [2] it was 62.7 µM (active); in [6] it was 49.9 µM (active); in assay [7] it was 53.9 µM (active); in [8], 54.4 µM (active); in [10], 39.4 µM (active). Further, the AC50 was 52.5 µM (active) in assay [13] and 62.7 µM (active) in assay [15]. The molecule was classed as inactive in [4], in assay [5], in [9], in assay [16], in assay [17] and in assay [11]. For the same molecule, the outcome in assay [12], in assay [18], in assay [14] and in [19] was inactive.

In the case of `OC1C(O)C(O)C(O)C(O)C1O` (stereo not drawn), the result in assay [1], in assay [3], in [4], in [5], in assay [6] and in assay [7] was inactive. The call in assay [8], in assay [16], in [10], in [17], in assay [11] and in assay [12] was inactive. Besides, the molecule was called inactive in [18], in assay [13], in assay [14], in [19] and in assay [15].
